GCN5L2 inh: GCN5L2 (KAT2A) acetyltransferase inhibition | Q92830 | GCN5L2 HAT assay, ThioGlo1 CoA-SH fluorescence | Potency, µM (series often up to 58.9 µM), usual class: inhibitors | hit rate 0.21% among 390,000 | AID 504327
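Preincubate 20nM GCN5L2 with compound 15 min, RT → add 50uM ThioGlo1 + 75uM H3(1-25) + 70uM acetyl-CoA → read fluorescence 0 and 20 min. Primary qHTS; fluorescent artifacts likely.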
PLK1 PBD inh: inhibitors of human PLK1 polo-box domain binding; Potency, µM, actives largely listed as inhibitors; AID 720504; hit rate 2.8% among 360,000; Plk1 PBD binding of FITC phosphopeptide, fluorescence polarization; P53350; note: series mostly up to about 57 µM; nearly all actives have a fitted effect of over 65% in size
GLS inh: inhibitors of human glutaminase (GLS) | O94925 | GLS enzymatic activity, qHTS titration | Potency, µM (top dose mostly 45.5 µM), usual class: inhibitors | hit rate 0.21% among 410,000 | AID 624170
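Compounds were pin-transferred onto hKGA, after which L-glutamine (1 mM solution) and a detection mix of glutamate oxidase, HRP and Amplex Red were added. Initial and 30 min RT fluorescence reads were collected.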
VDR inh: blocks the human vitamin D receptor; hit rate 0.93% among 400,000; VDR-SRC2-3 peptide fluorescence polarization, 2 h; Potency, µM, usual class: inhibitors
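Inhibition of the VDR/SRC2-3 peptide interaction is quantified by fluorescence polarization. Compounds (23 nl, pintool) incubate with the reagents for 2 hours at ambient room temperature.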
PI4K2A inh: inhibitors of human PI4K2A; Q9BTU6; purified PI4K2A, ADP-Glo luminescence, 1 h; stronger effect = lower value; activity change, negative = inhibition, % at 76.9 µM; hit rate 0.13% among 420,000; AID 1346378; in the data active = activity change below about -50%; inconclusive = mostly about -30% to -49%
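ADP-Glo luminescence measured ADP generated by PI4K2A enzyme (4 ug/mL before mixing) with 1.2 mM PI substrate (pre-mix) and 300 microM ATP (pre-mix). Tris pH7.5 buffer with MgCl2, Triton X-100; 1 h reaction at ambient temperature.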
Numbers stand for hits; . = inactive; ? = inconclusive; / = no result shown. In the library only some 3.1% were active in any assay of this set; here they are far more common. Unless noted, calls come from the whole dose curve; as a rule, active = well fitted curve in the direction sought with a large enough effect; inconclusive = small, poorly fitted or top-dose-only effect, or another doubt; inactive = no such curve, though single readings can be large; an effect the other way counts as inactive or inconclusive.

SMILES	GCN5L2 inh	PLK1 PBD inh	GLS inh	VDR inh	PI4K2A inh
C=CCN1C(=O)[C@@H](CC(=O)NCC2CCCCC2)[C@]2(C(=O)OCC)CCCCC/C=C/12	/	/	/	/	.
Cc1ccc2c(n1)Oc1ccc(C(C)C(=O)OCC(=O)N(C)C)cc1C2 (centres undefined)	/	/	.	/	.
C[N+](C)(CCOc1ccccc1)Cc1cccs1	/	/	/	/	.
CNC(=O)c1cc2cccc(OC)c2oc1=O	.	.	.	.	.
O=S(=O)(NNC(=S)Nc1ccc(S(=O)(=O)Nc2ncccn2)cc1)c1ccc(Br)cc1	.	.	.	.	.
COc1cc2c(cc1[N+](=O)[O-])-c1ccc([N+](=O)[O-])cc1C2=NNC(N)=S	/	9.5µM	.	/	.
CC(C)(C)c1nnc(NS(=O)(=O)c2ccc(F)cc2)s1	/	9.5µM	.	79µM	.
CC1CN(C(=O)c2nn(C)cc2[N+](=O)[O-])CC(C)O1 (centres undefined)	.	12µM	.	.	.
Cc1cc(C)nc(SCC(=O)c2ccc([N+](=O)[O-])cc2)n1	.	21µM	.	.	.
CCOC(=O)c1ccc(N2C(=O)CC(N3CCCC(C)C3)C2=O)cc1 (centres undefined)	.	.	.	.	.
CCc1nc2oc(C(=O)c3ccccc3)c(N)c2c2c1COC(C)(C)C2	.	.	.	.	.
CC(=O)Oc1cc2oc(=O)c3c(c2cc1Cl)CCC3	.	6µM	.	.	.
CN(CCc1ccc(Cl)c(Cl)c1)CC(O)COc1ccc(NS(C)(=O)=O)cc1 (centres undefined)	.	/	/	.	/
COC(=O)C[C@@H]1CC[C@H]2[C@@H](COc3ccc(NS(=O)(=O)c4ccccc4F)cc3C(=O)N2C)O1	/	/	/	/	.
Nc1n[nH]c(=S)n1-c1ccc(Cl)cc1	?	11.9µM	.	?	.
CCCN(CCC)CCNC(=O)c1cc2c(=O)n(C)c3ccccc3c2n1C	.	19µM	.	.	.
NC(=O)c1cc[n+](CC2=C(C(=O)O)N3C(=O)[C@@H](NC(=O)C(c4ccccc4)S(=O)(=O)[O-])[C@H]3SC2)cc1 (some centres undefined)	.	4.7µM	0.79µM	.	?
O=C(O)c1ccc(S(=O)(=O)/N=C2\C=C(Nc3ccccc3F)C(=O)c3ccccc32)cc1	.	30µM	.	32µM	?
COc1ccc2c(c1)CN1C(=O)N(Cc3ccc(F)cc3)S(=O)(=O)CC21 (centres undefined)	/	/	/	/	.
COC(=O)CSc1nnc(C)c(=O)[nH]1	.	.	.	.	.
CC(C)C(C)(C#N)NC(=O)CSc1nnc(-c2ccncc2)n1Cc1ccccc1 (centres undefined)	.	21.2µM	.	?	.
CC1=NN(c2ccccc2)C(=O)/C1=C/c1ccc[nH]1	.	.	.	.	.
Cc1c(C)c2c(OCC(=O)N3CCC(C(=O)O)CC3)cc3c(c2oc1=O)CCC(C)(C)O3	16µM	.	.	.	.
COc1ccc(/C=N/n2cnc3c([nH]c4ccccc43)c2=O)cc1CO	.	11µM	?	?	.
O=C(O)CCCC[P+](c1ccccc1)(c1ccccc1)c1ccccc1	/	/	/	/	.
SMILES	GCN5L2 inh	PLK1 PBD inh	GLS inh	VDR inh	PI4K2A inh
CNC(=S)N(Cc1ccc(OC)cc1)Cc1cc2cccc(C)c2[nH]c1=O	.	13µM	?	?	.
O=C(O)c1cccc(NC(=S)N/N=C/c2ccccc2OCc2cccc(Br)c2)c1	?	?	.	?	.
O=c1c(-c2cccs2)nc2cnc(N3CCNCC3)nc2n1C1CC1	?	/	/	.	/
Cc1ccc(NC(=O)CCC(=O)NNC(=S)Nc2ccc(F)cc2)c(C)c1	.	.	.	.	.
c1ccc(-c2cc(-c3nnc4sc(Cc5cccs5)nn34)[nH]n2)cc1	/	/	/	/	.
CC1(C)CC(NS(=O)(=O)OCC(Cl)(Cl)Cl)c2cc(C#N)ccc2O1 (centres undefined)	.	24µM	.	?	.
CC(C)(C)c1ccc(-c2nnc(SCC3CCCCO3)n2-c2ccc(Cl)cc2)cc1 (centres undefined)	/	/	/	/	.
N#C/C(=C/c1ccc(O)c(O)c1)C(=O)OC/C=C/c1ccccc1	14.1µM	/	/	.	/
Clc1ccccc1Cn1nc(-c2ccccc2)nc1-c1ccccc1	.	.	.	.	.
O=C(c1ccc2c3n(nc2c1)-c1ccccc1CO3)N1CCCCC1	?	.	.	.	?
COC(CNC(=O)c1cc(C)nn1-c1ccccc1)OC	.	24µM	.	.	.
Cc1c(C)c2c(OCC(=O)N3CCC(C(=O)NCC(C)C)CC3)cc3c(c2oc1=O)CCC(C)(C)O3	.	.	.	.	.
N#Cc1ccc(N2CCOCC2)c([N+](=O)[O-])c1	.	15µM	.	?	.

Compound activity (PubChem)
